Records with an inconclusive call do not appear. The source made the active and inactive calls. Unless noted, calls follow the shape of the dose curve; as a rule, active = well fitted curve in either direction with a large enough effect (not every such curve was filed as active); inconclusive = small, poorly fitted or top-dose-only effect, or another doubt; inactive = flat fitted curve, though single readings scatter.
Tests used:
[1] = AP1 Signaling Pathway (AID 357); conditions: ME-180 AP-1-bla reporter, EGF-induced, beta-lactamase ratio, 5 h; at 17.2 µM (top of the series) unless noted;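 also: ME-180 reporter cells stimulated with EGF at its EC50 level; % is scaled to controls: 0 for no effect and ±100 for the full control effect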
Method in brief: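 Beta-lactamase reporter under AP-1 response element, ME-180 background. Stimulus: EC50 EGF. Compound exposure 5 h, 37 °C. Detection: CCF4, 2.5 h RT, 460/530 nm. Values: AC50 from titration.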

[2] = Stat Signaling Pathway (AID 446); conditions: ME-180 SIE beta-lactamase reporter, IL-6 stimulated, 5 h; at 17.2 µM (top of the series) unless noted;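 also: ME-180 cervical cancer cells given 40 pM IL-6 alongside compound; SIE-controlled beta-lactamase reporter measured as 460/530 nm FRET emission ratio; % is scaled to controls: 0 for no effect and ±100 for the full control effect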
Method in brief: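 Emission at 460 and 530 nm (excitation 405 nm) reports SIE-controlled beta-lactamase in ME-180 cells. Cells received compound with 40 pM IL-6 for 5 hrs at 37 C; data scaled between 300 pM IL-6 and 125 nM JAK-inhibitor controls.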

[3] = biological target: Glucocorticoid receptor (Homo sapiens) (UniProt P04150); experiment: GR-GFP Redistribution (AID 450;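 active = compounds whose dose series gives a full or clear partial fitted curve of increased nuclear translocation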; also: potency is read from the fitted curve at half-maximal effect)
[4] = biological target: Mitogen-activated protein kinase 10 (Mus musculus) (UniProt Q61831); experiment: JNK3 AlphaScreen Assay (AID 530);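 also: kinase came from lysate of stimulated human HepG2 cells; signal reports phosphorylation of biotinylated GST-cJun 1-79 at Ser73 with 10 µM ATP; % is scaled to controls: 0 for no effect and ±100 for the full control effect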
Method in brief: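 qHTS titrations with 15 min compound pre-incubation before adding ATP (10 uM final). Read-out: AlphaScreen of Ser73-phosphorylated biotin-GST-cJun using HepG2 lysate JNK3 activated by IL-1β and TNFα.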

[5] = biological target: 3',5'-cyclic-AMP phosphodiesterase 4B (Homo sapiens) (UniProt Q07343); experiment: qHTS Assay for Inhibitors of PDE-IV (AID 607; active = well fitted activation curve with a large enough effect in the main read-out, with a control signal flat, not every such curve was filed as active; also: % of control where 0% means no effect)
Method in brief: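 The readout is membrane depolarisation from a cAMP-sensing CNG channel, detected with a potential dye at ex 535/em 590. Cells were HEK293-derived (endogenous PDE-IV) at 1000 cells/well, titrated up to 22.9 uM final.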

[6] = biological target: Cytochrome P450 3A4 (Homo sapiens) (UniProt P08684); experiment: qHTS Assay for Activators of Cytochrome P450 3A4 (AID 885; active = well fitted curve in the direction sought with a large enough effect; an effect the other way counts as inactive or inconclusive; also: nearly all actives have a fitted effect of over 65% in size)
Method in brief: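 Activators are scored by enhanced luminescence from CYP3A4 conversion of luciferin-PPXE (25uM, equal to KM) to luciferin, after 60 min at RT with an NADPH-regenerating system.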

[7] = biological target: Cytochrome P450 2C19 (Homo sapiens) (UniProt P33261); experiment: qHTS Assay for Inhibitors and Substrates of Cytochrome P450 2C19 (AID 899; active = well fitted curve in the direction sought with a large enough effect; an effect the other way counts as inactive or inconclusive; also: potency is read from the fitted curve at half-maximal effect; nearly all actives have a fitted effect of over 60% in size)
Method in brief: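 Reactions contain 5nM enzyme, 10uM Luciferin-H EGE (KM) and 50mM KPO4; compound preincubates 10 min at 37C, NADPH regeneration starts turnover for 60 min. Luminescence after detection reagent gives activity.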

[8] = biological target: Glucocorticoid receptor (Homo sapiens) (UniProt P04150); experiment: GR-EFC Redistribution (AID 451; calls by dose curve; also: potency is read from the fitted curve at half-maximal effect); conditions: CHO-K1 GR-EFC translocation, beta-gal luminescence, 2 h
Method in brief: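 Translocation of GR-ED fusion to nuclear EA restores b-gal, read by luminescence after 1 h room-temperature detection. Engineered CHO-K1 biosensor cells, 1,000/well, exposed 2 h at 37 C to titrations up to 46 uM final.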

[9] = qHTS Assay for Identification of Small Molecule Agonists for Hypoxia Response Element Signaling Pathway (AID 914; active = well fitted activation curve with a large enough effect in the signal ratio, with a control signal flat, not every such curve was filed as active; the % refers to the signal ratio; also: % of control where 0% means no effect); conditions: ME-180 (cervical carcinoma) HRE-bla reporter, beta-lactamase ratio, CoCl2, 17 h; activation: active compounds read high
Method in brief: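 Read-out: CCF4 FRET ratio of 460nm to 530nm emission (excitation 405nm) after 2.5 hours at room temperature, taken from HRE-bla ME-180 cells that had been exposed to compound and EC50 CoCl2 for 17 hours.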

Sequence of Glucocorticoid receptor (Homo sapiens) (P04150 whole entry, looked up, the tested form may be a part): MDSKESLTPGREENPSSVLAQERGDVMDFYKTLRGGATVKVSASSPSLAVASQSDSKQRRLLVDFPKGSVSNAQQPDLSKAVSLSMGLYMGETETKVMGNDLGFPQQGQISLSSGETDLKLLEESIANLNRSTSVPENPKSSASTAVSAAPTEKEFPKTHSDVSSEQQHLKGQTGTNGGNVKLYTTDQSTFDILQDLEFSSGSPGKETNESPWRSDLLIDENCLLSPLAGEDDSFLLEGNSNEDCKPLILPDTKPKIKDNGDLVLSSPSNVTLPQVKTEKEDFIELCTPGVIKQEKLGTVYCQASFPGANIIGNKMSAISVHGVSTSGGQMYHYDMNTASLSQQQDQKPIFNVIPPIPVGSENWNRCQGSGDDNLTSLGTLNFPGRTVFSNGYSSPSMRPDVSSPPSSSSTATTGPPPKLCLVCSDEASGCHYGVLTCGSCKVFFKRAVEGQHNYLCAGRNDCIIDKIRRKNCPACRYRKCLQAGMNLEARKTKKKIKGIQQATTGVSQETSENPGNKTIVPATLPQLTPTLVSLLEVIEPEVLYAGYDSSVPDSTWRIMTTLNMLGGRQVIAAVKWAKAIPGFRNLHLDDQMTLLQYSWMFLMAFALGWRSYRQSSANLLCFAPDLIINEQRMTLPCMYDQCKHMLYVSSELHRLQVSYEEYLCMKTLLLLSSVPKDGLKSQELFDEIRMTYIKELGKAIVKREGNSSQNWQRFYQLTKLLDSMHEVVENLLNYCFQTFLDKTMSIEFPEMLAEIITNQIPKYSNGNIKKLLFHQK
Sequence of 3',5'-cyclic-AMP phosphodiesterase 4B (Homo sapiens) (Q07343 whole entry, looked up): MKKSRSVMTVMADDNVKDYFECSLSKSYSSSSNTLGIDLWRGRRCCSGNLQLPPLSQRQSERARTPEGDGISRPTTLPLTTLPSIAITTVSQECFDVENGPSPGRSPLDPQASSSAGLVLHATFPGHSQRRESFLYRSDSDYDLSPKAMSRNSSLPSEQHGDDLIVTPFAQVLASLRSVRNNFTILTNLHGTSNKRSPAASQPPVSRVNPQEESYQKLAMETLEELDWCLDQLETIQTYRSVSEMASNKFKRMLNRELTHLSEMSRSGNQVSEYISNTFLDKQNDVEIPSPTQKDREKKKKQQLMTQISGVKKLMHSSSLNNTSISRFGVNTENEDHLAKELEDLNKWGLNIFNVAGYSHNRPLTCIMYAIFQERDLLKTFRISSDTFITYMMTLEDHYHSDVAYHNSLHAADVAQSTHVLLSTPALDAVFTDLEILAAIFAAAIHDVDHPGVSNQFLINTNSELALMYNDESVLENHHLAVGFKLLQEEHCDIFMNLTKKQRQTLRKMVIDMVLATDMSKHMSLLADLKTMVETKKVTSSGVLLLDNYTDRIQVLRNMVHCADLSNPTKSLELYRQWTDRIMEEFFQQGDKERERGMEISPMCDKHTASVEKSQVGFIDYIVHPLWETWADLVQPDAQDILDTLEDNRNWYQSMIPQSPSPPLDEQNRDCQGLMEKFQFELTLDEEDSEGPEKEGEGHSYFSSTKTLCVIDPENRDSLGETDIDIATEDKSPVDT
Sequence of Cytochrome P450 2C19 (Homo sapiens) (P33261 whole entry, looked up): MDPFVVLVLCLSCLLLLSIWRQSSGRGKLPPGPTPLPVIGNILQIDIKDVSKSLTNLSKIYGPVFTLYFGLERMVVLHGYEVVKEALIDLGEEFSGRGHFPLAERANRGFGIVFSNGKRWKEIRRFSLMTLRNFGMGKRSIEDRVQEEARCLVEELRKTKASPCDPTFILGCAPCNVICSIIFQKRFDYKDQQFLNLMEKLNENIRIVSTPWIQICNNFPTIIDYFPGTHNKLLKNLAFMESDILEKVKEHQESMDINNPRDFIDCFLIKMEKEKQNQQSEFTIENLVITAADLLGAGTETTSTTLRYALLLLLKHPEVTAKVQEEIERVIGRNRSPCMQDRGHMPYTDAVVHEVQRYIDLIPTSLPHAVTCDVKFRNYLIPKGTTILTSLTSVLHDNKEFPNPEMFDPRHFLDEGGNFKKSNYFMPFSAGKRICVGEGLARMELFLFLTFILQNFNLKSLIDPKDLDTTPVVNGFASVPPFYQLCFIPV
Sequence of Cytochrome P450 3A4 (Homo sapiens) (P08684 whole entry, looked up): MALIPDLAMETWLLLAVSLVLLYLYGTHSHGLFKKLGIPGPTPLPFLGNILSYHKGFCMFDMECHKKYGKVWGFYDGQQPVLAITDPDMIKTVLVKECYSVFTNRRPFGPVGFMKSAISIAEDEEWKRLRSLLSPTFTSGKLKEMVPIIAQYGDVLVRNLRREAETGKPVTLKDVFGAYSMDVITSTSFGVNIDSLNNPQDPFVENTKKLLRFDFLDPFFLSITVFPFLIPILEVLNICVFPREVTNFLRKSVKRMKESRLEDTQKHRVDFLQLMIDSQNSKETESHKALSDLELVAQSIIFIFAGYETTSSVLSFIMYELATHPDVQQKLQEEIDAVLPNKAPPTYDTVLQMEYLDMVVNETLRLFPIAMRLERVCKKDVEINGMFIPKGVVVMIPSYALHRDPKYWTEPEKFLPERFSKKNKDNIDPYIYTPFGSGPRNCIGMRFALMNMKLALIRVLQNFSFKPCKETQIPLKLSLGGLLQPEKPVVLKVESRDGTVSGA

COc1ccc(CSC2=NCCN2)cc1Cl
inactive: activity change, negative = inhibition [1] 15.6% | activity, negative = inhibition [2] 8.84% | Potency [3] > 20.6 µM

COCCCNC(=O)c1c(N)n(/N=C/c2cccs2)c2nc3ccccc3nc12
inactive: activity change, negative = inhibition [1] 24.9% | activity, negative = inhibition [2] 21.4% | Potency [3] > 20.6 µM

CC(C)Sc1nc(N2CCCC2)c2c(c1C#N)CC(C)(C)OC2
inactive: activity change, negative = inhibition [1] -10.5% | activity, negative = inhibition [2] -9.04% | Potency [3] > 20.6 µM

Cc1c(CCC#N)c(N2CCN(C3CCCCC3)CC2)n2c(nc3ccccc32)c1C#N
inactive: activity change, negative = inhibition [1] -16.9% | activity, negative = inhibition [2] 9.87% | Potency [3] > 20.6 µM

CC1(C)Cc2c(sc(NC(=O)c3ccc(Br)o3)c2C#N)CO1
inactive: activity change, negative = inhibition [1] -3.32% | activity, negative = inhibition [2] -9.34% | Potency [3] > 20.6 µM

Cc1c(C)c2cc(Cl)c(O)c(CN3CCCCC3)c2oc1=O
inactive: activity change, negative = inhibition [1] 17.2% | activity, negative = inhibition [2] 2.68% | Potency [3] > 20.6 µM

CNC(=O)Nc1cccc(NC(=O)NC)n1
inactive: activity change, negative = inhibition [1] 13% | activity, negative = inhibition [2] 0.623% | Potency [3] > 20.6 µM

O=C(NCCN1CCCCC1)/C(=N\O)c1ccccc1
inactive: activity change, negative = inhibition [1] -7.56% | activity, negative = inhibition [2] -1.14% | Potency [3] > 20.6 µM

CC1(C)Cc2c(C#N)c(SCC(=O)c3ccccc3)nc(N3CCOCC3)c2CS1
inactive: activity change, negative = inhibition [1] -7.36% | activity, negative = inhibition [2] 0.377% | Potency [3] > 20.6 µM

Cc1ccccc1OCc1nc2ccccc2c(=O)n1NC(=O)c1ccco1
inactive: activity change, negative = inhibition [1] 4.16% | activity, negative = inhibition [2] 1.48% | Potency [3] > 20.6 µM

COc1ccc(CCn2c(=N)c(C(=O)NCc3ccco3)cc3c(=O)n4ccccc4nc32)cc1
inactive: activity change, negative = inhibition [1] -1.64% | activity, negative = inhibition [2] 2.96% | Potency [3] > 20.6 µM

CN1C2C=C3C(C#N)=C(N)C(C#N)(C#N)[C@@H](c4cccs4)C3C1CC2 (some centres undefined)
inactive: activity change, negative = inhibition [1] 17.2% | activity, negative = inhibition [2] 13.6% | Potency [3] > 20.6 µM

CCCc1nc(N2CCOCC2)c(C#N)c2c1CCCC2
inactive: activity change, negative = inhibition [1] -22% | activity, negative = inhibition [2] -12.3% | Potency [3] > 20.6 µM

N#CCSc1nc2c(cc1C#N)CCCCCC2
inactive: activity change, negative = inhibition [1] -14.6% | activity, negative = inhibition [2] 5.36% | Potency [3] > 20.6 µM

O=C1C=C(N2CCN(C3=CC(=O)CCC3)CC2)CCC1
inactive: activity change, negative = inhibition [1] 20.4% | activity, negative = inhibition [2] 13.1% | Potency [3] > 20.6 µM

CCC1(C)Cc2c(sc3c2c(=O)n(C)c2nnc(SCc4ccccc4)n32)CO1 (centres undefined)
inactive: activity change, negative = inhibition [1] -2.66% | activity, negative = inhibition [2] 1.36% | Potency [3] > 20.6 µM

Cc1cc(Nc2ccc3ccccc3c2)n2ncnc2n1
inactive: activity change, negative = inhibition [1] 16.7% | activity, negative = inhibition [2] -6.76% | Potency [3] > 20.6 µM

CC1(C)C2CCC1(C)C(NC(=O)CCN1CCCCC1)C2 (centres undefined)
inactive: activity change, negative = inhibition [1] 6.22% | activity, negative = inhibition [2] 8.36% | Potency [3] > 20.6 µM

CC(C)c1nc2sc3c(c2c(=O)o1)CCCC3
inactive: activity change, negative = inhibition [1] -7.93% | activity, negative = inhibition [2] 2.63% | Potency [3] > 20.6 µM

O=C(O)CCCCCCC1C(=O)NC(=O)N1CCC(O)C1CCCCC1 (centres undefined)
inactive: activity change, negative = inhibition [1] -4.54% | activity, negative = inhibition [2] 14.6% | Potency [3] > 20.6 µM

N#Cc1c(-c2ccccc2Cl)cc(C2CC2)nc1N
inactive: activity change, negative = inhibition [1] 4.21% | activity, negative = inhibition [2] -2.15% | Potency [3] > 20.6 µM

CCOC(=O)c1cc2c(=O)n3cccc(C)c3nc2n(CCc2ccccc2)c1=N
inactive: activity change, negative = inhibition [1] 9.31% | activity, negative = inhibition [2] 29.4% | Potency [3] > 20.6 µM

NC(=O)/C(=C\c1ccncc1)c1cccc2ccccc12
inactive: activity change, negative = inhibition [1] -11.2% [at 7.69 µM] | activity, negative = inhibition [2] -3.8% [at 7.69 µM] | Potency [3] > 46 µM | activity change, negative = inhibition [4] 1.18% [at 11.4 µM] | Potency [5] | activity change, positive = activation [6] -72.7% [at 11.4 µM]
active: Potency [7] 2.51 µM

C[N+](C)(C)[C@@H](C1=CCCC1=O)c1ccccc1
inactive: activity change, negative = inhibition [1] 3.55% [at 7.69 µM] | activity, negative = inhibition [2] -12.6% [at 7.69 µM] | Potency [3] > 46 µM | Potency [8] > 9.22 µM | activity change, negative = inhibition [4] 5.46% [at 11.4 µM] | Potency [5] | activation [9] -1.62%

Cc1nc(-c2cn[nH]c2)c2cc(C)oc2n1
inactive: activity change, negative = inhibition [1] -1.95% | activity, negative = inhibition [2] -3.87% | Potency [3] > 20.6 µM

CCCc1cc(=O)oc2c(CN3CCCC3)c(O)c(Cl)cc12
inactive: activity change, negative = inhibition [1] -8.98% | activity, negative = inhibition [2] 0.152% | Potency [3] > 20.6 µM

CCOC(=O)c1[nH]c2ccccc2c1N=C(C)N(CC)CC
inactive: activity change, negative = inhibition [1] 4.17% | activity, negative = inhibition [2] 5.19% | Potency [3] > 20.6 µM

Source: PubChem BioAssay (NCATS)
